# NS1 inh: inhibitors of influenza NS1 protein function; Potency, µM (doses to about 46.1 µM), for inactives: at the highest dose activity, positive = more growth; 0.4% of 270,000 active; AID 2326; also: potency is read from the fitted curve at half-maximal effect; actives are rising curves; nearly all actives have a fitted effect of over 50% in size
#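 Compounds were scored for reversing the slow growth caused by influenza A NS1 in S. cerevisiae, measured by optical density at 600 nm. Assay medium contained 2% galactose at pH 6.0; NS1-free yeast of the same strain were the positive control.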
# CHX counter: counter-screen for Shiga toxin inhibitors: cycloheximide protein synthesis inhibition | 12% of 300,000 active | cell reporter, cycloheximide protein synthesis inhibition counterscreen | AID 2314 | max response, %; in the data active = max response mostly above about 13%, no sharp cut-off; inactive = mostly below about 14%; also: read at 38.3 µM for the half of the compounds with a filed dose; 0% is about no effect
# Tb PYK inh: blocks Trypanosoma brucei pyruvate kinase | AID 624173 | 0.12% of 410,000 active | Q57TT1 | Potency, µM (top dose mostly 76.8 µM), for inactives: top-dose activity, negative = inhibition, hits mostly inhibitors | TbPYK enzyme, Kinase-Glo Plus ATP luminescence, 45 min; active = well fitted curve in the direction sought with a large enough effect; an effect the other way counts as inactive or inconclusive; also: potency is read from the fitted curve at half-maximal effect; % is scaled to controls: 0 for no effect and ±100 for the full control effect; nearly all actives have a fitted effect of over 50% in size
#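 Luminescence from Kinase-Glo Plus, added after a 45-minute room-temperature reaction, served as the end-point read-out. The enzyme and substrate were preincubated with compound before ADP (130 uM final) initiated turnover. Concentration-effect curves came from normalized qHTS data.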
# Shiga toxin inh: Shiga toxin inhibition; inhibition, % at 38.7 µM; 9.2% of 290,000 active; AID 2315; Vero cells, Shiga toxin protein synthesis inhibition reporter; in the data active = inhibition mostly above about 28%, no sharp cut-off; inactive = mostly below about 43%; also: 0% is about no effect
# LmPK inhibitor: LmPK (Leishmania mexicana) enzyme inhibition; Q27686; purified LmPK, Kinase-Glo ATP luminescence, 1 h; Potency, µM (top dose mostly 57.5 µM), without a hit: at the highest dose activity change, negative = inhibition, actives largely listed as inhibitors; 0.37% of 290,000 active; AID 1721; active = well fitted curve in the direction sought with a large enough effect; an effect the other way counts as inactive or inconclusive; also: potency is read from the fitted curve at half-maximal effect; % is scaled to controls: 0 for no effect and ±100 for the full control effect
# Target sequence (Q27686 whole entry, looked up): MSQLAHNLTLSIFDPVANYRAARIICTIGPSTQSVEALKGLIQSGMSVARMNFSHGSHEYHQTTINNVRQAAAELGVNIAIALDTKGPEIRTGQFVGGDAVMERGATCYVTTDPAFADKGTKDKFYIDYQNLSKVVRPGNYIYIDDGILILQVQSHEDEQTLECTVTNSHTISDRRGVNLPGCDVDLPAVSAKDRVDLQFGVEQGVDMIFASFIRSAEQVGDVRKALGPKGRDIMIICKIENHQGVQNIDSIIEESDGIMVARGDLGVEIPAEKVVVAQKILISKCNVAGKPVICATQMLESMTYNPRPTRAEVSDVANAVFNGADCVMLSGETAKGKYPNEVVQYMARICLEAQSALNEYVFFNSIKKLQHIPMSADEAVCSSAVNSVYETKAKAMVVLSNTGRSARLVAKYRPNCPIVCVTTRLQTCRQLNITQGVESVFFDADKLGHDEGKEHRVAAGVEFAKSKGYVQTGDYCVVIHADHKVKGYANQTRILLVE
#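 0.1 nM LmPK, 0.5 mM PEP, 0.1 mM ADP; 50 mM imidazole pH 7.2, 7 mM MgCl2, 50 mM KCl; 1 h RT. Kinase-Glo luminescence readout, normalized to no-enzyme (full inhibition) and uninhibited wells.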
# SARS PLP yeast: blocks SARS-CoV papain-like protease in a yeast assay | AID 485353 | Potency, µM (titrated, usually from 32.9 µM), without a hit: top-dose activity, positive = growth rescue, hits mostly activators | 0.19% of 330,000 active | S. cerevisiae expressing SARS-CoV PLpro, growth rescue; also: potency is read from the fitted curve at half-maximal effect; 0% is about no effect; nearly all actives have a fitted effect of over 55% in size
# Numbers without * were called inactive; i = inactive; u = inconclusive; x = no result shown; + = active, no number; [ ] = another dose, or the depositor's remark. Shown is part of a subset that was picked to be rich in hits. Unless noted, calls follow the shape of the full dose curve.
SMILES,NS1 inh,CHX counter,Tb PYK inh,Shiga toxin inh,LmPK inhibitor,SARS PLP yeast
CCC(=O)Nc1ccccc1C(=O)C(=O)Nc1ccccc1,-2%,35*,2%,38*,-3%,23%
CCOc1ccc(NC(=O)CCn2c(-c3ccc(F)cc3)cc(C(C)=O)c2C)cc1,x,x,1%[15.4 µM],x,x,x
CC[n+]1c(/C=C/c2ccc(OC)c(OC)c2)ccc2ccccc21,-15%,26*,-9%,116*,1%,-7%
CC(C)(C)c1csc(NNC(=O)c2ccc(Br)cc2)n1,x,40*,-8%,94*,7%[11.5 µM],-23%
CC(C)c1ccccc1NC(=O)Cn1c(-c2ccccc2Cl)nc2ccccc21,8%,3,-4%,10,4%,7%
CC(C)(C=O)C1=CC(=O)c2ccccc2C1=O,1%,28*,u,25*,13µM*,-114%
CCc1ccccc1NC(=O)CCC(=O)c1cccs1,9%,-2,-4%,-25,-9%,-3%
O=C(NCc1ccccc1)C1c2ccccc2OCC(=O)N1Cc1ccccc1 (configuration not stated),x,x,-5%,x,x,x
CNC(=O)c1[nH]nc2c1CCc1cc(OC)ccc1-2,-1%,57*,2%,87*,-9%,-7%
Cc1ccc(C(=O)N2CCC(n3nccc3NC(=O)C3CCOC3)CC2)cc1 (configuration not stated),-4%,4,-4%,-4,-6%,-1%
COc1cccc(NC(=O)C2COc3ccccc3O2)c1 (configuration not stated),-12%,60*,-7%,x,10%,4%
Cn1c(=O)c2c(nc(Cl)n2CC(=O)NC2(C#N)CCCCC2)n(C)c1=O,x,x,-1%,x,x,10%
O=C(CSc1nnc(C2CCCCC2)n1Cc1ccccc1)NCc1ccco1,5%,16*,-22%,24,3%,-3%
CCOC(=O)c1sc(NC(=O)CSc2nc(-c3ccco3)cc(C(F)(F)F)n2)c(C(=O)OCC)c1C,x,x,-1%,x,x,x
COc1ccc(NC(=O)c2cc(-c3ccc(OC)c(OC)c3)nc3ccccc23)c(OC)c1,14%,-3,0%,-5,0%,-14%
CS(=O)(=O)c1ccc([C@H](O)[C@H](CF)NC(=O)C(Cl)Cl)cc1,x,x,6%[33.2 µM],x,x,x
O=C(O)c1ccc(N/N=C/c2ccc3c(c2)OCO3)cc1,-2%,-11,u,-41,10µM*,-4%
O=C(O)c1cc(-c2ccccc2Cl)n[nH]1,-1%,-1,-3%,-14,2%,13%
Cc1c(-c2nc3ccccc3[nH]2)cnn1C,x,x,-3%,x,x,1%
CSc1nc2ccc(NC(=O)c3cc4ccccc4o3)cc2s1,4%,30*,1%,70*,-12%,-11%
COc1ccc(-c2cc3cc(OC)c(OC)cc3c(C)n2)cc1C,3%,12,10%,37,1%,-4%
O=C(OC(C(=O)Nc1ccc(Cl)cc1C(F)(F)F)c1ccccc1)C1=COCCO1 (configuration not stated),-4%,-4,-3%,-5,0%,-10%
Cc1ccc(C2=Nc3ccccc3N=C(C(Cl)Cl)C2)cc1,x,41*,-15%,123*,u,-30%
O=C(NCC(c1ccc2c(c1)OCO2)N1CCOCC1)C(=O)Nc1ccccc1 (configuration not stated),x,x,-2%,x,x,x
Cc1ccc(C(C)C)c(OCC(=O)NNCC(=O)Nc2cccc(F)c2)c1,x,x,-11%,x,x,-11%
SMILES,NS1 inh,CHX counter,Tb PYK inh,Shiga toxin inh,LmPK inhibitor,SARS PLP yeast
COc1ccccc1NC(=O)c1c[nH]c2ccccc12,-38%,34*,-19%,52*,1%,-1%
O=C1CCCC(O)=C1C=Nc1cccc(C(F)(F)F)c1,x,9,-2%,3,-2%,1%
N#Cc1nc(-c2ccc(Cl)cc2)oc1NCCc1ccccn1,-4%,12*,-23%,35*,7%,4%
CCOC(=O)CNC(=O)c1ccc(SCC)cc1,-1%,37*,-18%,83*,-29%,0%
Cc1ccc2[nH]c(C(=O)N3CCC(C(N)=O)CC3)cc2c1,15%,16,-4%,x,10%,14%
Cc1ccc(OCCCn2ccnc2)c([N+](=O)[O-])c1,1%,-2,29%,3,-3%,-7%
CN(C)C(=O)COc1ccc(Oc2ccccc2)cc1,x,31*,3%,41*,1%,0%
COc1cccc2sc3ccc(NCc4ccc5c(c4)OCO5)cc3c(=O)c12,3%,19*,2%,25,-9%,-13%
O=C(Oc1ccc2ccccc2c1Br)N1CCCCCC1,-76%,36*,-20%,117*,-12%,-13%
O=C(Nc1ccc(Cl)cc1)c1ccc(OC2CSC2)cc1,x,18*,0%,66,-2%,-2%
O=C(NC1CCN(C(=S)NCCc2ccccc2)CC1)C1CCCCC1,x,11,2%,20,-6%,1%
NC(=O)c1ccccc1N/C=C/C(=O)c1ccc(Cl)cc1Cl,-10%,33*,-14%,72*,16µM*,-30%
OC[C@H]1O[C@@H](Oc2cc(O)cc(/C=C/c3ccc(O)cc3)c2)[C@H](O)[C@@H](O)[C@@H]1O,x,27*,x,95*,1%,1%
CS(=O)(=O)Nc1ccc(F)cc1,x,x,1%,x,x,x
CC(C)c1nc(C#N)c(NN)o1,1%,49*,1%,116*,-2%,-2%
COC(=O)CSC(C(=O)Nc1ccc(C)c(C)c1)c1ccccc1 (configuration not stated),-4%,19,1%,44*,-1%,-4%
Cc1ccc(NC(=S)N/N=C/c2c(C)[nH]c3ccccc23)cc1,6%,23*,-1%,80*,-4%,-2%
Cc1ccc(NC(=O)Cn2cc(S(=O)(=O)N3CCCC3)c(S(=O)(=O)N3CCCC3)c2)cc1C,x,x,-12%,x,x,x
Cc1ccc(C)c(S(=O)(=O)NC2CCSC2=O)c1 (configuration not stated),x,x,-5%,x,x,-9%
COc1ccc(-c2nc(CN3CCC(C(=O)NCC4CCCO4)CC3)c(C)o2)cc1OC (configuration not stated),-3%,-1,-2%,-7,-3%,1%
CCC(=O)Nc1ccc(C(=O)NNC(=O)c2cccs2)cc1,1%,0,-14%,19,-7%,u
Cc1ccc(Cl)cc1NC(=O)CCCn1c(=O)c2cccn2c2ccccc21,x,x,-2%,x,x,x
O=C(CN1CCCCCC1)Nc1cccc(Br)c1,5%,-1,6%,-11,-5%,-4%
CCOc1cc(C(=O)Nc2ccc(NC(=O)c3cc4ccccc4o3)c(OC)c2)cc(OCC)c1OCC,x,x,0%,x,x,x
O=C(CNc1cccc2ccccc12)N/N=C/C=C/c1ccco1,x,-4,-5%,-8,-5%,-8%
CCC(=O)Oc1ccc(NC(=O)c2ccco2)cc1,-9%,7,-9%,33,-14%,-2%
Cc1c(OC(C)C(=O)NCC(O)c2ccccc2)ccc2c3c(c(=O)oc12)CCC3 (configuration not stated),-15%,-1,-12%,-5,1%,-2%
CN(C(=O)CSc1nnc(-c2ccccc2F)o1)C1CCCCC1,x,x,-5%,x,x,x
C=C(C)C1CC=C(C)/C(=N/NC(=S)Nc2ccccc2)C1 (configuration not stated),-9%,21*,-11%,27,1%,10µM*

# Source: PubChem BioAssay (National Center for Advancing Translational Sciences (NCATS))
